This passage reports Potency and outcome results from PubChem BioAssay (Tox21).

Molecules are shown by their SMILES. Results filed as inconclusive are left out. Where a structure was tested more than once in an assay, its records may differ in their call. Active and inactive are the calls of the source. Unless noted, the call rests on the fitted dose curve; in most records, active means well fitted curve in the direction sought with a large enough effect in the repeat runs; inconclusive means weak or mixed curves; inactive means no such curve, though single readings can be large; an effect the other way counts as inactive or inconclusive.

The nature of test [1]: qHTS assay to identify aromatase inhibitors - cell viability counter screen (AID 743084;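 further: cells stimulated with testosterone during compound exposure; nearly all actives have a fitted effect of over 55% in size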; further: potency means the concentration at half of the fitted maximal effect). (In general: Quantitative high-throughput screening tests each substance at several concentrations.)
Test [2] addresses Aryl hydrocarbon receptor (Homo sapiens) (UniProt P35869). Put plainly: qHTS assay to identify small molecule that activate the aryl hydrocarbon receptor (AhR) signaling pathway (AID 743085).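 Further: HG2L7.5c1 human HepG2 liver cells with stably integrated DRE-driven firefly reporter; series mostly up to about 70 µM; nearly all actives have a fitted effect of over 15% in size.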 In short, it runs like this:
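HepG2 cells (HG2L7.5c1) stably carrying a firefly luciferase reporter driven by 20 dioxin responsive elements were exposed to compound for 24 h at 37C after a 5 h settling period; luminescence rise (ONE-Glo) indicated activation.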

Test [3] is described as follows: qHTS assay to identify small molecule that activate the aryl hydrocarbon receptor (AhR) signaling pathway - cell viability counter screen (AID 743086).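 Further: HepG2 liver cells carrying the AhR DRE luciferase reporter; series mostly up to about 70 µM; nearly all actives have a fitted effect of over 45% in size.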 In short, it runs like this: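 HepG2-AhR-luc (HG2L7.5c1) cells, 4000/well, were preincubated 5 h at 37C, exposed to compound in qHTS format for 24 hr at 37C, then given CellTiter-Fluor for 30 min; viability was read as fluorescence in the reporter wells.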

The target of test [4] is Peroxisome proliferator-activated receptor gamma (Homo sapiens) (UniProt P37231). Put plainly: qHTS assay to identify small molecule agonists of the peroxisome proliferator-activated receptor gamma (PPARg) signaling pathway (AID 743094; active means well fitted activation curve with a large enough effect in the signal ratio in the repeat runs, not every such curve was filed as active; the % refers to the signal ratio). A digest of the protocol: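 Cells from the PPARg UAS-bla HEK293H line are plated and incubated 5 h at 37C. Compounds in DMSO are pinned in and left 17 h at 37C. LiveBLAzer B/G substrate is then added for 1 h at room temperature before fluorescence is measured.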

The nature of test [5]: qHTS assay to identify small molecule antagonists of the peroxisome proliferator-activated receptor gamma (PPARg) signaling pathway - cell viability counter screen (AID 743194). Further: nearly all actives have a fitted effect of over 55% in size. In short, it runs like this: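 PPARg-UAS-bla HEK293H cells were plated, rested 5 h at 37 C, then treated with compounds plus rosiglitazone (50 nM final) for 17 h at 37 C; viability was then read by CellTiter-Glo luminescence after 30 min at room temperature.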

A short description of test [6]: qHTS assay for small molecule agonists of the antioxidant response element (ARE) signaling pathway (AID 743202; active means well fitted activation curve with a large enough effect in the signal ratio in the repeat runs, not every such curve was filed as active; the % refers to the signal ratio). In short, it runs like this:
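Steps: seed ARE-bla HepG2 cells (2,000/well); incubate 5 h at 37 C; add compounds by pin tool; incubate 16 h at 37 C; add FRET substrate; read fluorescence after 2 h at RT.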

Test [7] is described as follows: qHTS assay for small molecule agonists of the antioxidant response element (ARE) signaling pathway - cell viability counter screen (AID 743203; calls by dose curve; further: nearly all actives have a fitted effect of over 55% in size; further: potency means the concentration at half of the fitted maximal effect). A digest of the protocol:
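Cytotoxicity was tested in parallel with the ARE reporter screen. ARE-bla HepG2 cells were exposed to compounds for 16 hrs, and viability was taken from CellTiter-Glo luminescence.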

The nature of test [8]: qHTS assay to identify small molecule agonists of the peroxisome proliferator-activated receptor delta (PPARd) signaling pathway - cell viability counter screen (AID 743211). Further: nearly all actives have a fitted effect of over 55% in size. A digest of the protocol:
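PPARd-bla HEK293H cells (UAS-beta-lactamase reporter) were treated with compounds for 17 h at 37 C. Viability was then read in the same wells by CellTiter-Glo luminescence after 30 min at room temperature.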

Test [9] addresses Peroxisome proliferator-activated receptor delta (Homo sapiens) (UniProt Q03181). Put plainly: qHTS assay to identify small molecule agonists of the peroxisome proliferator-activated receptor delta (PPARd) signaling pathway (AID 743212; calls by dose curve). A digest of the protocol:
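Cells expressing a UAS-driven beta-lactamase reporter (PPARd-bla HEK293H) were given test compounds after a 5 h settle and kept at 37 C. Reporter activity was then measured as FRET fluorescence using LiveBLAzer B/G substrate.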

A short description of test [10]: qHTS assay to identify small molecule antagonists of the peroxisome proliferator-activated receptor delta (PPARd) signaling pathway - cell viability counter screen (AID 743213). Further: nearly all actives have a fitted effect of over 50% in size. Further: potency means the concentration at half of the fitted maximal effect. In short, it runs like this: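 PPARd-bla HEK293H cells (3000/well) got compound plus 300 nM L165041 agonist for 17 h at 37 C. Viability in the same wells came from CellTiter-Glo luminescence after 30 min at room temperature.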

Test [11] addresses Peroxisome proliferator-activated receptor delta (Homo sapiens) (UniProt Q03181). Nature of the test: qHTS assay to identify small molecule antagonists of the peroxisome proliferator-activated receptor delta (PPARd) signaling pathway (AID 743215; active means well fitted inhibition curve with a large enough effect in the signal ratio in the repeat runs, not every such curve was filed as active; the % refers to the signal ratio;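 further: cells stimulated with agonist L165041 at 300 nM final during compound exposure; series mostly up to about 62 µM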). In short, it runs like this: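 Cells: HEK293H with a UAS-driven beta-lactamase reporter responsive to PPARd. Compounds were co-added with L165041 (300 nM, final) and incubated 17 h at 37 C before a 2 h room-temperature FRET substrate step and fluorescence reading.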

Test [12] addresses Bile acid receptor (Homo sapiens) (UniProt Q96RI1). Put plainly: qHTS assay to identify small molecule antagonists of the farnesoid-X-receptor (FXR) signaling pathway (AID 743217; active means well fitted inhibition curve with a large enough effect in the signal ratio in the repeat runs, not every such curve was filed as active; the % refers to the signal ratio). In short, it runs like this: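 Cells carrying a UAS-driven beta-lactamase reporter (GeneBLAzer FXR-UAS-bla HEK 293T) were plated and rested 5 h at 37 °C. Compounds in DMSO were added alongside chenodeoxycholic acid agonist at 50 uM final and left 16 h at 37 °C before FRET substrate readout.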

Test [13] can be described thus: qHTS assay to identify small molecule agonists of the farnesoid-X-receptor (FXR) signaling pathway - cell viability counter screen (AID 743218). Further: nearly all actives have a fitted effect of over 45% in size. A digest of the protocol:
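Cells were seeded, left 5 h at 37 C and 5% CO2, then dosed with compound in DMSO for 16 h. After the beta-lactamase FRET read, CellTiter-Glo was added and luminescence measured 30 min later.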

Test [14] concerns the target Bile acid receptor (Homo sapiens) (UniProt Q96RI1). Put plainly: qHTS assay to identify small molecule agonists of the farnesoid-X-receptor (FXR) signaling pathway (AID 743220; active means well fitted activation curve with a large enough effect in the signal ratio in the repeat runs, not every such curve was filed as active; the % refers to the signal ratio). In short, it runs like this:
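FXR-UAS-bla HEK 293T cells carrying a UAS-driven beta-lactamase reporter were plated for 5 h at 37C/5% CO2, then exposed to DMSO-dissolved Tox21 10K compounds for 16 h at 37C. A LiveBLAzer B/G FRET substrate was loaded for 2 h at room temperature before fluorescence reading.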

Test [15] in a line: qHTS assay to identify small molecule antagonists of the farnesoid-X-receptor (FXR) signaling pathway - cell viability counter screen (AID 743221; active means well fitted cell-killing curve with a large enough effect in the repeat runs, not every such curve was filed as active; further: nearly all actives have a fitted effect of over 50% in size). A digest of the protocol: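 FXR-UAS-bla HEK 293T cells were treated with test compounds plus chenodeoxycholic acid (50 uM final) for 16 h at 37 C. Cell viability in the same wells was then read as CellTiter-Glo luminescence after 30 min at room temperature.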

For test [16], the target named is Peroxisome proliferator-activated receptor gamma (Homo sapiens) (UniProt P37231). Put plainly: qHTS assay to identify small molecule antagonists of the peroxisome proliferator-activated receptor gamma (PPARg) signaling pathway (AID 743191; calls by dose curve; further: nearly all actives have a fitted effect of over 30% in size; further: potency means the concentration at half of the fitted maximal effect). In short, it runs like this:
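GeneBLAzer PPARg UAS-bla HEK293H cells carrying a UAS-driven beta-lactamase reporter were plated at 3000 cells/well, preincubated 5 h at 37C, then given compound for 17 h at 37C; LiveBLAzer B/G FRET substrate was read after 1 h at room temperature.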

Test [17] is described as follows: qHTS assay for small molecule activators of the heat shock response signaling pathway (AID 743210; active means well fitted activation curve with a large enough effect in the signal ratio in the repeat runs, with a control signal flat, not every such curve was filed as active; the % refers to the signal ratio;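 further: HeLa cells with beta-lactamase reporter driven by heat shock elements; series mostly up to about 63 µM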). In short, it runs like this: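 Activation of heat shock element-controlled beta-lactamase expression is measured in HeLa cells by LiveBLAzer FRET fluorescence, with compound exposure lasting 5 h at 37 C and substrate loading 2.5 h at room temperature.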
A short description of test [18]: qHTS assay for small molecule activators of the heat shock response signaling pathway - cell viability counter screen (AID 743209). Further: nearly all actives have a fitted effect of over 50% in size. A digest of the protocol:
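Cytotoxicity counter screen run in parallel with the HSE beta-lactamase reporter, using the same wells. HeLa HSE-bla cells received compound for 5 h at 37 C; ATP-based CellTiter-Glo luminescence was measured after 30 min at room temperature.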

The target in test [19] is Vitamin D3 receptor (Homo sapiens) (UniProt P11473). Nature of the test: qHTS assay to identify small molecule agonists of the vitamin D receptor (VDR) signaling pathway (AID 743222; calls by dose curve). In short, it runs like this: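 Cells carrying a VDR-driven beta-lactamase reporter are seeded at 2,000 per well and rested 4 h. Compounds in DMSO are added for 16 h at 37C, and FRET substrate fluorescence is measured after 2 h at room temperature.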

The target is the same in test [20]. Put plainly: qHTS assay to identify small molecule antagonists of the vitamin D receptor (VDR) signaling pathway (AID 743223; active means well fitted inhibition curve with a large enough effect in the signal ratio in the repeat runs, not every such curve was filed as active; the % refers to the signal ratio). A digest of the protocol:
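VDR-bla cells were plated, incubated 4 h at 37C, then given compound and 1alpha,25-dihydroxyvitamin D3 (3 nM final). After 16 h at 37C, LiveBLAzer B/G FRET substrate was added for 2 h at room temperature and fluorescence read.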

Chain of Vitamin D3 receptor (Homo sapiens) (P11473 whole entry, looked up): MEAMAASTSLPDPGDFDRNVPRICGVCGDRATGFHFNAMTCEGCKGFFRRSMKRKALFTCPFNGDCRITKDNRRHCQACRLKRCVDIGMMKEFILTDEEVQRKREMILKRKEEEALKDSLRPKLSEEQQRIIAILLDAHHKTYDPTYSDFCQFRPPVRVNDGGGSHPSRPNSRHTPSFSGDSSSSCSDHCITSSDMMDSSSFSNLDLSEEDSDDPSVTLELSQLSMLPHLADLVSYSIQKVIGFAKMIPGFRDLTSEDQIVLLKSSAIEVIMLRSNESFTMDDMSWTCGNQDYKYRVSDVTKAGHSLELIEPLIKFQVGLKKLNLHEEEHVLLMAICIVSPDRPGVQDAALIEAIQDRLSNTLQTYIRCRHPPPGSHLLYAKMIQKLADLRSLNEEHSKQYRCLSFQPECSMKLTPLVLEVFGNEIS
Chain of Bile acid receptor (Homo sapiens) (Q96RI1 whole entry, looked up): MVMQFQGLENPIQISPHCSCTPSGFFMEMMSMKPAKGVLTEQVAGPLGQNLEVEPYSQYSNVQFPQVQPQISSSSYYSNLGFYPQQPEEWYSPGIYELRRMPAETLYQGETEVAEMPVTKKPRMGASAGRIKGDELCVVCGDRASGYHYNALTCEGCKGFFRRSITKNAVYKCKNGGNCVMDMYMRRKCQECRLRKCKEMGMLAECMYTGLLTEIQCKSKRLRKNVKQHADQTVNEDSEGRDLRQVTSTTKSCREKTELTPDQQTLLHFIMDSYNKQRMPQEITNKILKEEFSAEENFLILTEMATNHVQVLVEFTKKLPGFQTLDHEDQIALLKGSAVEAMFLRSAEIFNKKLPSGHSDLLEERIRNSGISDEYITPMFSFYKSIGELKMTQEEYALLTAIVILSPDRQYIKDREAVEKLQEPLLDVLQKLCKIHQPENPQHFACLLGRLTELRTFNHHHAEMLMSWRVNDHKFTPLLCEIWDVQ
Chain of Peroxisome proliferator-activated receptor gamma (Homo sapiens) (P37231 whole entry, looked up): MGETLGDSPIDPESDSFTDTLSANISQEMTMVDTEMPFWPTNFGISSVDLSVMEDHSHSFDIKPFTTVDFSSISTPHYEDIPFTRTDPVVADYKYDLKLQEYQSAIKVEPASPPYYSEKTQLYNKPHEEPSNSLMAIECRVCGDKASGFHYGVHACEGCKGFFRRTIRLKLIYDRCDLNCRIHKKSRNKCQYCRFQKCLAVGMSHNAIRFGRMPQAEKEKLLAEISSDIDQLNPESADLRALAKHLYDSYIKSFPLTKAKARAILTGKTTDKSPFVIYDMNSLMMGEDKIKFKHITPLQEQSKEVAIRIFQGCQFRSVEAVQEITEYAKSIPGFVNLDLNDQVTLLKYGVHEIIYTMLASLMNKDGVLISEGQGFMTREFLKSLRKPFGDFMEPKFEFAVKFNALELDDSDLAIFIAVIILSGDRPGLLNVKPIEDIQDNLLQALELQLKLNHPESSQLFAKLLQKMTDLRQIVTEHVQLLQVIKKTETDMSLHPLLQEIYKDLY
Chain of Peroxisome proliferator-activated receptor delta (Homo sapiens) (Q03181 whole entry, looked up): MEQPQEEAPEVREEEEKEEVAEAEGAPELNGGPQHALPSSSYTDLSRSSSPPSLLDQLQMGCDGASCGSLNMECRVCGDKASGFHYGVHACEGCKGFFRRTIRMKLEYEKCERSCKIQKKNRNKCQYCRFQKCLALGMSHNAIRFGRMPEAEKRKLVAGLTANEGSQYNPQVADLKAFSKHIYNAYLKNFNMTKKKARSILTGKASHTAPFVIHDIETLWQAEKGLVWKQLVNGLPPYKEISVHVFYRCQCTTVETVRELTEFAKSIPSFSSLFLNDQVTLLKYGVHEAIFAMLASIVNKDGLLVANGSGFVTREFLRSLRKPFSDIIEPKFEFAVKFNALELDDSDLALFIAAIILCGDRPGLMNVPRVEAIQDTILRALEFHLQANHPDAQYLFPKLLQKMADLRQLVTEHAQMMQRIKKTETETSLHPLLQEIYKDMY
Chain of Aryl hydrocarbon receptor (Homo sapiens) (P35869 whole entry, looked up): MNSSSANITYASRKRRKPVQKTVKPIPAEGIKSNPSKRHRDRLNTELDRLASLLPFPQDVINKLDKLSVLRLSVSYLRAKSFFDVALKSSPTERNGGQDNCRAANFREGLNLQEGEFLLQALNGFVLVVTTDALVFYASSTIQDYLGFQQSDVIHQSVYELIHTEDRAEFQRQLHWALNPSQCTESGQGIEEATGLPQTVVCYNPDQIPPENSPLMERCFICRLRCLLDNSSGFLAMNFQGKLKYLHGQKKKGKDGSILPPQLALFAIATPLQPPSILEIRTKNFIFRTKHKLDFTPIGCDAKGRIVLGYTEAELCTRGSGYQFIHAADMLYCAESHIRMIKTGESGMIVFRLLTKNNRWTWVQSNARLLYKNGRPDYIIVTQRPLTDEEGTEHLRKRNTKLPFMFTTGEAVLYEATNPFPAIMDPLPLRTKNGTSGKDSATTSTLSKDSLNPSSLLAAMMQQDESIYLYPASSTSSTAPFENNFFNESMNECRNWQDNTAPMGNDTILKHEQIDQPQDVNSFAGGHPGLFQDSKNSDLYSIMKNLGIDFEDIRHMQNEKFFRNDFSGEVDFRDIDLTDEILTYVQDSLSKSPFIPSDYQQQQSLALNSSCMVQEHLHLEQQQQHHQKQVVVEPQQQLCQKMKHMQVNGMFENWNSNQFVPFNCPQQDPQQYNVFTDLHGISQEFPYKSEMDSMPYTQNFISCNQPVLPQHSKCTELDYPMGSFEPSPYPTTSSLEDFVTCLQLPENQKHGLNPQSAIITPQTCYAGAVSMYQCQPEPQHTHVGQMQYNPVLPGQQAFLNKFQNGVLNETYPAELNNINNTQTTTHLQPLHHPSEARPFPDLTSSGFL

Take `C1CN(SSN2CCOCC2)CCO1`: in [1], the Potency is 61.1 µM (active). Besides, the Potency entry in test [2], in test [3], in test [5], in test [6], in [7] and in [8] was “inactive” in each case. Further, the Potency entry in test [10], in test [12], in test [13] and in test [15] was “inactive” in each case. Further, the call in test [4], in test [9], in test [11] and in [14] was inactive.

Consider `O=Cc1ccccc1C=O`, for which the Potency in test [1] was 17.2 µM (active); in test [7], 12.2 µM (active) and inactive; in [10], 24.5 µM (active) and inactive. The Potency entry in [2], in test [3], in [16], in [6], in test [8] and in test [13] was “inactive” throughout. In test [15], the Potency result was “inactive”. Also, the outcome in test [17], in [9] and in test [11] was inactive.

In the case of `O=C(O)CCCCCCCCCCCC(=O)O`, the Potency entry in test [1], in [2], in test [3], in test [16], in test [6] and in [7] was “inactive” in each case. Moreover, the Potency result in [18], in [8], in test [10], in [12], in test [13] and in [15] was “inactive” throughout. Also, the compound was called inactive in [4], in [17], in test [9], in test [11], in test [14] and in [19]. Also, in test [20], the outcome was inactive.

For `Cc1cccc(Nc2ccccc2C(=O)O)c1C`, the Potency result in test [1], in [2], in [3], in [5], in [7] and in test [8] was “inactive” each time. Further, the Potency result in test [10], in test [13] and in test [15] was “inactive” throughout. Further, the Potency in test [16] was 43.6 µM (active). The compound was classed as inactive in test [17] and in test [11].

Consider `Cc1ccc([N+](=O)[O-])c(C)c1`, for which the Potency entry in test [1], in [2], in test [3], in test [16], in test [6] and in test [7] was “inactive” in each case. The Potency entry in [18], in test [8], in test [10], in [12], in [13] and in [15] was “inactive” in each case. In addition, the compound was called inactive in [4], in [17], in test [9], in test [11], in test [14] and in [19]. Further, in test [20], the outcome was inactive.

Take `Cc1ccc(S(=O)(=O)O)cc1C`: the Potency entry in test [1], in test [2], in test [3], in test [16], in [6] and in test [7] was “inactive” in each case. The Potency result in test [18], in test [8], in test [10], in [13] and in test [15] was “inactive” in each case. Moreover, the call in test [4], in test [17], in [9], in test [11], in test [19] and in test [20] was inactive.

On to `O=C(O)c1cc(=O)[nH]c(=O)[nH]1`, for which the Potency result in [1], in test [2], in test [3], in test [16], in test [6] and in test [7] was “inactive” each time. In addition, the Potency entry in test [8], in test [10], in test [13] and in test [15] was “inactive” in each case. The outcome in test [4], in [17], in [9] and in test [11] was inactive.

Turning to `Cc1ccc(C)c(O)c1`, the Potency result in test [1], in [2], in test [3], in test [16], in [6] and in [7] was “inactive” throughout. Moreover, the Potency result in test [8], in test [10], in test [12], in test [13] and in test [15] was “inactive” in each case. Further, the compound was classed as inactive in [4], in test [17], in test [9], in test [11], in [14] and in test [19]. In addition, the call in test [20] was inactive.

`CC(C)[N+](C)(CCOC(=O)C1c2ccccc2Oc2ccccc21)C(C)C`: the Potency result in [1], in [2], in test [3], in [16], in test [6] and in test [7] was “inactive” throughout. Also, the Potency entry in test [18], in [8], in [10], in test [12], in [13] and in test [15] was “inactive” throughout. Also, the result in test [4], in test [17], in [9], in test [11], in test [14] and in [19] was inactive. The result in test [20] was inactive.
